# Results as given in PubChem BioAssay AID2732 (Emory University Molecular Libraries Screening Center, 2010).
# About 8,200 (3.7%) of roughly 220,000 compounds were called active. Only a selection was taken, and actives are over-represented in it overall. A number with no mark means an inactive call.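 Rule for the calls: active = compounds that reduced the stress-induced luciferase reporter signal by more than about 70% of percent inhibition (limit read from the data); inactive = the rest.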
# Assay: inhibitors of CHOP promoter induction, primary screen, cell-based, unfolded protein response, luciferase reporter (AID 2732);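 note: 0% = tunicamycin plus vehicle and 100% = wells without tunicamycin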
# Conditions: CHO-K1 CHOP-promoter luciferase, tunicamycin-induced, 15-18 h; at 10 µM; stronger effect = higher value
row,SMILES,inhibition
1,COC(=O)C1=C(N)Oc2cc(C)[nH]c(=O)c2C1c1ccc(Cl)cc1 (configuration not stated),-8.98%
2,Cn1c(=O)c2[nH]c(NCC3CCCO3)nc2n(-c2ccccc2)c1=O (configuration not stated),8.41%
3,CCc1ccnc(NS(=O)(=O)c2ccc3c(c2)OCCO3)c1,16.7%
4,Cc1cc(NC(=O)Nc2ccc(Cl)cc2)n(-c2ccccc2)n1,10.7%
5,C=CCNC(=O)c1sc(SC)cc1-c1ccc(Cl)cc1,72.1% (active)
6,COc1cc2[nH]c(=S)n(Cc3ccc(C)o3)c(=O)c2cc1OC,7.74%
7,COCCNc1nc(-c2ccccc2)nc2c1oc1ccccc12,37.1%
8,Cc1ccc2nc(-c3ccccc3)cc(C(=O)O)c2c1,-1.51%
9,CCNc1nc(SCCOc2ccccc2)nc(N(C)C)n1,90.8% (active)
10,Cc1cc(NC(=O)CCC2COc3ccccc3O2)no1 (configuration not stated),7.18%
11,C=CCSc1nc(N)cc(=O)[nH]1,14.8%
12,O=C1[C@@H]2C(c3cccnc3)=NO[C@@H]2C(=O)N1c1ccc(Cl)cc1Cl,19.2%
13,COc1ccc2oc(=O)c(C(=O)N3CCN(c4ccccc4F)CC3)cc2c1,25.2%
14,O=c1c2cc(-c3ccccc3)sc2nc2n1N=C(c1cccs1)CS2,-4.25%
15,O=C(NCCc1c[nH]c2ccc(Cl)cc12)c1ccc([N+](=O)[O-])cc1,-3.24%
16,O=C(CNC(c1ccccc1)c1ccccc1)Nc1ccc(F)cc1,23.2%

row,SMILES,inhibition
1,Cn1cccc1/C=C1\SC(=O)N(CC(=O)Nc2ccc(F)cc2)C1=O,72% (active)
2,Cc1nn(CC(=O)N/N=C/c2ccc(F)cc2)c(C)c1[N+](=O)[O-],-4.46%
3,O=C(CCN1C(=O)c2ccccc2C1=O)NCCCn1ccnc1,-1.9%
4,O=C(CS(=O)(=O)c1ccc(C(F)(F)F)cn1)NNC(=O)c1ccccc1,3.02%
5,COc1ccc(Cn2c(O)c(/C=C3/C=CC=N3)c(=O)[nH]c2=O)cc1,1.57%
6,O=C(NNc1ccccc1Cl)C(O)(c1cccc(C(F)(F)F)c1)c1cccc(C(F)(F)F)c1,100% (active)
7,O=C(Nc1ccccc1)Nc1nc2ccccc2s1,-20.1%
8,CCc1nc2sc3c(Cl)ncnc3c2c2c1CCCC2,-17.1%
9,C=CCOC(=O)C1=C(C)NC(C)=C(C(=O)OCC=C)C1c1cccs1,86.8% (active)
10,NS(=O)(=O)c1cccnc1Nc1cccc(Cl)c1,5.4%
11,COC(=O)c1scc(S(=O)(=O)C(C)(C)C)c1-n1cccc1,6.86%
12,COC(=O)CSc1nccc(-c2cccs2)n1,-10.9%
13,C/C=C/C(=O)Nc1ccc(N2CCN(c3ccc(C(F)(F)F)cn3)CC2)nc1,1.12%
14,Cc1c(C(=O)N(Cc2ccccc2)Cc2cccnc2)cnn1-c1ccc(F)cc1,0%
15,COc1ccc(COC(=O)c2n[nH]c3ccccc23)cc1F,97.2% (active)
16,C/C(=N\NC(=S)NC(C)C)c1ccc(C(C)(C)C)cc1,72.1% (active)
